Sampled rows, rich in hits. Any-hit rate of the full collection: about 3.7%.
Autofluor counter: counter-screen for toxin protease inhibitors: compound fluorescence | compound autofluorescence counterscreen, microsphere flow cytometry; hits give high values | fluorescence intensity (test concentration not listed) | 360,000 tested, 3.1% active | AID 624483; in the data active = fluorescence intensity above about 16000; inconclusive = no clear call, values can overlap the other calls
BoNT-F LC inh: blocks Botulinum neurotoxin F light chain protease; Multiplex microsphere protease cleavage assay, flow cytometry; inhibition, % at 10 µM; 360,000 tested, 0.22% active; AID 588497; in the data active = inhibition above about 35%, passing the limit was not always enough; inconclusive = no clear call, values can overlap the other calls; also: plate controls were buffer without enzyme for full effect and enzyme alone for no effect
BoNT A protease: blocks Botulinum neurotoxin A light chain protease; multiplex microsphere protease substrate cleavage, flow cytometry; inhibition, % at 10 µM; 360,000 tested, 0.17% active; AID 588499; also: plate controls were buffer without enzyme for full effect and enzyme alone for no effect
MazF activator: activators of E. coli MazEF toxin-antitoxin RNase; activation, % at 20 µM; P0AE70; 350,000 tested, 0.32% active; FAM/BHQ RNA-DNA oligo cleavage fluorescence, 5 h; in the data active = activation above about 50%
Target sequence (P0AE70 whole entry, looked up): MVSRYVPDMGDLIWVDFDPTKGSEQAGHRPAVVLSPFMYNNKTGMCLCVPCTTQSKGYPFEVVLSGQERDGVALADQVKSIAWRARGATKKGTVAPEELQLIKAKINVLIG
Anthrax LF inh2: anthrax lethal factor protease inhibition; inhibition, % at 10 µM; 360,000 tested, 0.12% active; multiplex microsphere protease cleavage assay, LF; AID 588501; also: plate controls were buffer without enzyme for full effect and enzyme alone for no effect
The depositor's hits bear a star. Rule as the data show it, unless noted: active = inhibition above about 30%; inconclusive = no clear call, values can overlap the other calls; inactive = below that.

For CCCCN1C(=O)/C(=C2\SC(N3CCCCC3)=NC2=O)c2ccccc21 the results were Autofluor counter 23186*, BoNT-F LC inh -3, BoNT A protease inconclusive, MazF activator 7 and Anthrax LF inh2 -6.
CCNC(=O)CC1SC(=Nc2cccc(Cl)c2C)N(C)C1=O (stereo not given) was read as Autofluor counter 16300*, BoNT-F LC inh -1, BoNT A protease 1, MazF activator -8 and Anthrax LF inh2 -2.
Screening CCCN(CC(=O)Nc1ccccc1C)C(=O)/C=C/c1ccc(OCC)c(OC)c1 returned Autofluor counter 3165, BoNT-F LC inh -4, BoNT A protease -1, MazF activator 4 and Anthrax LF inh2 0.
COc1ccc(CN2CCC(=O)NC2=O)cc1 was read as Autofluor counter 25338*, BoNT-F LC inh -4, BoNT A protease -6, MazF activator 1 and Anthrax LF inh2 0.
For COc1cccc(NC(=O)CSCC(=O)O)c1 the results were Autofluor counter 17067*, BoNT-F LC inh 0, BoNT A protease -1, MazF activator 6 and Anthrax LF inh2 2.
`COc1ccc(NC(=O)Nc2ccc(N(C)C)cc2)cc1` gave Autofluor counter 18854*, BoNT-F LC inh -24, BoNT A protease 3, MazF activator 39 and Anthrax LF inh2 -14.
For Cc1ccc(OCCNC(=O)c2ccccc2F)cc1 the results were Autofluor counter 3717, BoNT-F LC inh 0, BoNT A protease -2, MazF activator 14 and Anthrax LF inh2 4.
For O=C(C/C=N/OCc1ccc(Cl)cc1Cl)c1ccccc1 the results were MazF activator 2.
Screening CCC(=O)N1CCc2cc(S(=O)(=O)NC(C(=O)NC(C)c3ccccc3)C(C)C)ccc21 (stereo not given) returned Autofluor counter 4260, BoNT-F LC inh -5, BoNT A protease -1, MazF activator 1 and Anthrax LF inh2 2.
CCCCn1nnnc1C1(C)CCC(=O)N1CCc1ccccc1F (stereo not given) was read as Autofluor counter 4517, BoNT-F LC inh 2, BoNT A protease -1 and Anthrax LF inh2 7.
`Cc1coc2c1c(C)cc1oc(=O)c(Cc3ccccc3)c(C)c12` gave Autofluor counter 24793*, BoNT-F LC inh -4, BoNT A protease -2, MazF activator -2 and Anthrax LF inh2 -1.
For O=C(Nc1cccc(-c2cn3cccnc3n2)c1)c1ccco1 the results were Autofluor counter 10527, BoNT-F LC inh -2, BoNT A protease -1, MazF activator -10 and Anthrax LF inh2 -4.
For CCC(c1nc2ccccc2c(=O)n1CCN1CCOCC1)N1C(=O)c2ccccc2C1=O (stereo not given) the results were Autofluor counter 20159*, BoNT-F LC inh -3, BoNT A protease -1, MazF activator 0 and Anthrax LF inh2 -4.
For COc1ccccc1/C=C/C(=O)OCCN1C(=O)c2ccccc2C1=O the results were Autofluor counter 4034, BoNT-F LC inh -4, BoNT A protease -3, MazF activator 6 and Anthrax LF inh2 -1.
`O=C1/C(=C/c2ccc(O)cc2)SC(=S)N1Cc1cccnc1` gave Autofluor counter 2010, BoNT-F LC inh 4, BoNT A protease 1, MazF activator -610 and Anthrax LF inh2 -1.
`CC1(NC(=O)COc2ccccc2-c2ccccc2)CCS(=O)(=O)C1` (stereo not given) gave Autofluor counter 16681*, BoNT-F LC inh -4, BoNT A protease 0, MazF activator 1 and Anthrax LF inh2 -5.
`CCN(C[C@H]1N[C@@](CC)(C(=O)OC)[C@H]2C(=O)N(Cc3ccccc3)C(=O)[C@@H]12)S(=O)(=O)c1ccc(C(C)(C)C)cc1` gave Autofluor counter 3266, BoNT-F LC inh -3, BoNT A protease -1, MazF activator -1 and Anthrax LF inh2 1.
For CCOc1ccc(S(=O)(=O)N2CCOCC2)cc1NC(=O)CN1C(=O)NC(C)(c2ccccc2)C1=O (stereo not given) the results were MazF activator -4.
COc1ccccc1NC(=O)c1ccc2c(c1)N(CC(=O)NC(C)(C)C)C(=O)C(C)(C)O2 was read as Autofluor counter 3464, BoNT-F LC inh 12, BoNT A protease 1, MazF activator 6 and Anthrax LF inh2 4.
`NNC(=O)Cc1cccc2ccc(Cl)cc12` gave Autofluor counter 3504, BoNT-F LC inh -6, BoNT A protease 0, MazF activator 7 and Anthrax LF inh2 -2.
CC(C)CCOc1cccc(OCC(=O)N(C)C2CCS(=O)(=O)C2)c1 (stereo not given) was read as Autofluor counter 16885*, BoNT-F LC inh 1, BoNT A protease -1, MazF activator -2 and Anthrax LF inh2 -1.
O=C(NC1(C(F)(F)F)C(=O)Nc2c1c(=O)[nH]c(=O)n2Cc1ccccc1)c1ccc(Cl)cc1Cl (stereo not given) was read as Autofluor counter 16727*, BoNT-F LC inh -3, BoNT A protease -2, MazF activator 4 and Anthrax LF inh2 -6.
CSc1cccc(NC(=O)C2CCCN(S(=O)(=O)c3ccc(F)cc3)C2)c1 (stereo not given) was read as Autofluor counter 4597, BoNT-F LC inh -11, BoNT A protease 0, MazF activator 10 and Anthrax LF inh2 -2.
Screening CC(=O)N1CCN(Cc2nc3cc(NC(=O)C4CCCCC4)ccc3n2C)CC1 returned Autofluor counter 20181*, BoNT-F LC inh -1, BoNT A protease inconclusive, MazF activator 0 and Anthrax LF inh2 2.
O=C1C=C(N(CCO)CCO)C2(CCCCC2)O1 was read as Autofluor counter 22987*, BoNT-F LC inh -7, BoNT A protease inconclusive, MazF activator 10 and Anthrax LF inh2 -8.
`CCCC(c1nnnn1CCOC)N(Cc1cc2cc(C)c(C)cc2[nH]c1=O)CC1CCCO1` (stereo not given) gave Autofluor counter 16616*, BoNT-F LC inh -1, BoNT A protease 0, MazF activator 7 and Anthrax LF inh2 1.
N#Cc1c(N)nc2c(c1-c1ccncc1)CCCCC2 was read as Autofluor counter 16184*, BoNT-F LC inh -1, BoNT A protease 0, MazF activator -15 and Anthrax LF inh2 -6.
COc1ccc(OCc2nc(C#N)c(N3CCN(c4ccc(OC)cc4)CC3)o2)cc1 was read as Autofluor counter 5128, BoNT-F LC inh -6, BoNT A protease -1, MazF activator -8 and Anthrax LF inh2 -8.
Screening O=C(Nc1ccnn1C1CCN(C/C=C/c2ccccc2)CC1)c1ccccc1Cl returned Autofluor counter 56855*, BoNT-F LC inh -411, BoNT A protease -240, MazF activator -6 and Anthrax LF inh2 -56.
Screening O=C(c1cccnc1)N1CCN(S(=O)(=O)c2ccc(Cl)cc2)CC1 returned Autofluor counter 4285, BoNT-F LC inh 5, BoNT A protease 0, MazF activator -6 and Anthrax LF inh2 -1.
`CCCCCc1cc(O)c2c(C)cc(=O)oc2c1` gave Autofluor counter 23187*, BoNT-F LC inh -7, BoNT A protease -3, MazF activator 5 and Anthrax LF inh2 -1.
COCCCNC(=O)c1ccc2c(c1)CCN2S(C)(=O)=O was read as Autofluor counter 22130*, BoNT-F LC inh 3, BoNT A protease 4, MazF activator 9 and Anthrax LF inh2 2.

Screening data: PubChem, several laboratories
